Measured values from PubChem BioAssay (NCATS).
Results filed as inconclusive are left out. A number with no mark means an inactive call. Calls follow the shape of the dose curve; as a rule, active = well fitted inhibition curve with a large enough effect; inconclusive = small, poorly fitted or top-dose-only effect; inactive = flat fitted curve, though single readings scatter.

target: Calcium and integrin-binding protein 1 (Homo sapiens) (UniProt Q99828); test: Primary qHTS for Identification of Calcium Integrin Binding Protein 1 (CIB1) Competitor (AID 1508620); conditions: CIB1-GST / FITC-alphaIIb peptide fluorescence polarization; series mostly up to 114 µM; activity change, negative = inhibition: at the top concentration;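 also: GST tagged CIB1 binding a fluorescein labelled alphaIIb integrin peptide tracer; top concentration of the series differs between compounds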
Sequence (Q99828 whole entry, looked up): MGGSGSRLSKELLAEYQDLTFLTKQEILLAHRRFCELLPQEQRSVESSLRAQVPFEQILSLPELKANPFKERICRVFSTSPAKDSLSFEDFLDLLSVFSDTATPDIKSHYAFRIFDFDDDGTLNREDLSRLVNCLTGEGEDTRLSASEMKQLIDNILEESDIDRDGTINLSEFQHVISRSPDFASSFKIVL
Procedure, shortened: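 Fluorescence polarization competition: CIB1-GST (1 uM final) preincubated with compound 15 min at room temperature, then FITC-labeled alphaIIb peptide (100 nM final) added for another 15 min. Polarization read at Ex 480/Em 540.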
% is scaled to controls: 0 for no effect and ±100 for the full control effect.

Row | Structure (SMILES) | activity change, negative = inhibition
1 | CC(C)c1ccccc1-c1ncc(F)c(NC(C)(C)c2ccc(-c3cccnc3)cc2)n1 | -2.26%
2 | C(=C\c1cccs1)/c1cccnc1 | 3.07%
3 | CC(C)(C)OC(=O)N1CCN(c2ccc(NCc3ncc(-c4ccc(C#N)cc4)o3)cc2)CC1 | -0.676%
4 | c1cncc(-c2ccc3ncnc(NCc4ccc5c(c4)OCO5)c3c2)c1 | -9.15%
5 | COc1ccc(-c2nc3ccccc3c(=O)n2Cc2ccccc2)cc1CNc1ccc(NC(C)=O)cc1 | -6.48%
6 | COc1ccc(-c2c(NC(C)=O)sc3c2CCNC3)cc1 | 3.02%
7 | O=C1Cc2cc(S(=O)(=O)N3CCN(c4ccc(F)cc4)CC3)ccc2N1 | 3.72% [at 228 µM]
8 | COc1ccc(N2Cc3cccc(C(=O)O)c3C2=O)c(OC)c1 | -2.62%
9 | COc1cc(OC)c(C(CC(=O)N2CC(C)CC(C)C2)c2ccc3c(c2)OCO3)c(OCC#N)c1 (configuration not stated) | 3.82% [at 228 µM]
10 | Cc1ccc(-c2ccc(=O)n(CC(=O)NCCc3ccc(O)cc3)n2)cc1 | 0.617%
11 | O=C(NC1CCCc2c1cnn2-c1ccc(F)cc1F)C1CC1 (configuration not stated) | 0.633%
12 | COc1cc(O)c(C(CC(=O)N2CCCC(CN3CCCCC3)C2)c2ccc3c(c2)OCO3)c(OC)c1 (configuration not stated) | 3.11% [at 228 µM]
13 | Cc1ccc(OCCn2c(CCNC(=O)c3cccc(C#N)c3)nc3ccccc32)cc1 | 4.3%
14 | Cc1cc(N2C(=O)c3ccccc3C2=O)n[nH]1 | -7.17%
15 | Brc1sc2c(c1-c1nc3ccccc3s1)CCNC2 | 3.6%
16 | CCOC(=O)C1CCN(C(=O)C(C)(C)NC(=O)Nc2cccc(OC)c2)CC1 | -6.79%
17 | CC1=C(C(=O)Nc2ccccc2)C(c2ccccc2Br)N=C(Nc2nc3ccccc3o2)N1 (configuration not stated) | -0.072%
